PubChem BioAssay (Tox21)
Where “and” joins values, the source holds several entries; their conditions need not be identical. Equal values may be shown once. Some structures have more than one record in an assay (separate samples or runs), and their calls can disagree. Calls of active or inactive are those of the source. Where a call stands in place of a potency, no number is given. Unless noted, the call rests on the fitted dose curve; in most records, active means well fitted curve in the direction sought with a large enough effect in the repeat runs; inconclusive means weak or mixed curves; inactive means no such curve, though single readings can be large; an effect the other way counts as inactive or inconclusive. Positions of bridges follow the written chain, without caps; N, C: chain ends. Non-standard residues stand in square brackets, D forms with d. Residues, ends and D or L forms follow the SMILES beside them. *: point of attachment. Dab(CH2SO3H) = N[C@@H](CCNCS(=O)(=O)O)C(=O)O; X3 = CC[C@@H](C)CCCCC(=O)*; Dab = NCC[C@H](N)C(=O)O

Columns and labels:
[1] = qHTS assay to identify small molecule antagonists of the thyroid receptor (TR) signaling pathway - cell viability counter screen (AID 743064); further: nearly all actives have a fitted effect of over 50% in size; further: potency means the concentration at half of the fitted maximal effect
How it was run: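 Fluorescence from CellTiter-Fluor, added after 23.5 h exposure at 37 °C, reported viability of GH3.TRE-Luc cells co-treated with compound and 1 nM T3. Measured in the same wells as the luciferase TR readout.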

[2] = qHTS assay to identify small molecule antagonists of the thyroid receptor (TR) signaling pathway (AID 743065); further: nearly all actives have a fitted effect of over 55% in size; further: potency means the concentration at half of the fitted maximal effect
How it was run: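 GH3.TRE-Luc rat pituitary cells (two TREs driving luciferase) were dosed with compound, then stimulated with 1 nM T3 (final) for 23.5 h at 37 C. ONE-Glo luminescence was the read-out, with CellTiter-Fluor fluorescence as the cytotoxicity counter-screen.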

[3] = test system: thyroid hormone receptor (rat, GH3 cells); test: qHTS assay to identify small molecule agonists of the thyroid receptor (TR) signaling pathway (AID 743066; calls by dose curve)
[4] = target: Estrogen receptor (Homo sapiens) (UniProt P03372); test: qHTS assay to identify small molecule antagonists of the estrogen receptor alpha (ER-alpha) signaling pathway (AID 743069; active means well fitted curve in the direction sought with a large enough effect in the signal ratio in the repeat runs, not every such curve was filed as active; inconclusive means weak or mixed curves, or effect the other way; inactive means no such curve, though single readings can be large or run the other way; the % refers to the signal ratio; further: potency means the concentration at half of the fitted maximal effect)
How it was run: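 In this cell-based reporter format, GripTite HEK293 cells harbouring ER-alpha-UAS-bla were grown overnight with 2% charcoal-stripped FBS, dosed with DMSO-dissolved compounds, then challenged with 17beta-estradiol. After 18 hr at 37C, beta-lactamase activity was detected by FRET fluorescence.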

[5] = qHTS assay to identify small molecule antagonists of the estrogen receptor alpha (ER-alpha) signaling pathway - cell viability counter screen (AID 743074; calls by dose curve; further: nearly all actives have a fitted effect of over 45% in size; further: potency means the concentration at half of the fitted maximal effect)
[6] = target: Estrogen receptor (Homo sapiens) (UniProt P03372); test: qHTS assay to identify small molecule agonists of the estrogen receptor alpha (ER-alpha) signaling pathway (AID 743075; calls by dose curve; further: potency means the concentration at half of the fitted maximal effect)
[7] = target: Estrogen receptor (Homo sapiens) (UniProt P03372); test: qHTS assay to identify small molecule agonists of the estrogen receptor alpha (ER-alpha) signaling pathway using the BG1 cell line (AID 743079); further: nearly all actives have a fitted effect of over 20% in size; further: potency means the concentration at half of the fitted maximal effect
[8] = qHTS assay to identify small molecule antagonists of the estrogen receptor alpha (ER-alpha) signaling pathway using the BG1 cell line (AID 743080; calls by dose curve; further: series mostly up to about 70 µM; nearly all actives have a fitted effect of over 25% in size)
How it was run: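 Antagonist mode: compounds in DMSO were pinned onto BG1-Luc-4E2 cells alongside 17beta-estradiol agonist, incubated 21.5 h, and ERE-driven luciferase measured with ONE-Glo. Cytotoxicity was multiplexed using CellTiter-Fluor fluorescence.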

[9] = qHTS assay to identify small molecule antagonists of the estrogen receptor alpha (ER-alpha) signaling pathway using the BG1 cell line - cell viability counter screen (AID 743081);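 further: compound given together with 17beta-estradiol as the ER stimulus; nearly all actives have a fitted effect of over 45% in size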; further: potency means the concentration at half of the fitted maximal effect
Aromatase (Homo sapiens) = Aromatase (Homo sapiens) (UniProt P11511); test: qHTS assay to identify aromatase inhibitors (AID 743083); further: nearly all actives have a fitted effect of over 55% in size; further: potency means the concentration at half of the fitted maximal effect
[10] = qHTS assay to identify aromatase inhibitors - cell viability counter screen (AID 743084);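 further: cells stimulated with testosterone during compound exposure; nearly all actives have a fitted effect of over 55% in size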; further: potency means the concentration at half of the fitted maximal effect
[11] = target: Aryl hydrocarbon receptor (Homo sapiens) (UniProt P35869); test: qHTS assay to identify small molecule that activate the aryl hydrocarbon receptor (AhR) signaling pathway (AID 743085); further: nearly all actives have a fitted effect of over 15% in size; further: potency means the concentration at half of the fitted maximal effect;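 on activation: HG2L7.5c1 human HepG2 liver cells with stably integrated DRE-driven firefly reporter; series mostly up to about 70 µM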
How it was run: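 Cell line HG2L7.5c1 (human hepatoma, 20× DRE-luc). Plated, 5 h 37C, compound/DMSO added, 24 h 37C. CellTiter-Fluor 30 min 37C → fluorescence; then ONE-Glo 30 min RT → luminescence.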

[12] = qHTS assay to identify small molecule that activate the aryl hydrocarbon receptor (AhR) signaling pathway - cell viability counter screen (AID 743086); further: nearly all actives have a fitted effect of over 45% in size; further: potency means the concentration at half of the fitted maximal effect
How it was run: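 HepG2-AhR-luc (HG2L7.5c1) cells, 4000/well, treated 24 h at 37 C with compound; viability measured as CellTiter-Fluor fluorescence after 30 min in the same wells as the luciferase read.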

[13] = target: Peroxisome proliferator-activated receptor gamma (Homo sapiens) (UniProt P37231); test: qHTS assay to identify small molecule agonists of the peroxisome proliferator-activated receptor gamma (PPARg) signaling pathway (AID 743094; active means well fitted activation curve with a large enough effect in the signal ratio in the repeat runs, not every such curve was filed as active; inconclusive means weak or mixed curves, or effect the other way; inactive means no such curve, though single readings can be large or run the other way; the % refers to the signal ratio)
How it was run: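 Reporter activation was scored by fluorescence of cleaved LiveBLAzer B/G substrate (1 h, room temperature) in PPARg-bla HEK293H cells previously treated 17 h at 37C with DMSO-dissolved compounds.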

[14] = qHTS assay for small molecule agonists of the antioxidant response element (ARE) signaling pathway (AID 743202; active means well fitted activation curve with a large enough effect in the signal ratio in the repeat runs, not every such curve was filed as active; inconclusive means weak or mixed curves, or effect the other way; inactive means no such curve, though single readings can be large or run the other way; the % refers to the signal ratio; further: potency means the concentration at half of the fitted maximal effect)
How it was run: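 HepG2 ARE-bla cells; 16 h treatment at 37 C; FRET-based beta-lactamase fluorescence read after 2 h substrate incubation at room temperature.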

[15] = qHTS assay for small molecule agonists of the antioxidant response element (ARE) signaling pathway - cell viability counter screen (AID 743203; calls by dose curve; further: nearly all actives have a fitted effect of over 55% in size; further: potency means the concentration at half of the fitted maximal effect)
How it was run: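 Viability counter screen: stably transfected ARE-bla HepG2 line, 16 hrs compound exposure at 37C/5% CO2, ATP-based CellTiter-Glo luminescence measured in the reporter wells.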

[16] = target: Peroxisome proliferator-activated receptor delta (Homo sapiens) (UniProt Q03181); test: qHTS assay to identify small molecule agonists of the peroxisome proliferator-activated receptor delta (PPARd) signaling pathway (AID 743212; calls by dose curve)
How it was run: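 Tox21 library screened in GeneBLAzer PPARd UAS-bla HEK293H cells. After compound treatment at 37 C, a FRET-based beta-lactamase substrate was applied for 2 h and fluorescence recorded.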

[17] = qHTS assay to identify small molecule antagonists of the peroxisome proliferator-activated receptor gamma (PPARg) signaling pathway - cell viability counter screen (AID 743194)
How it was run: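 Cytotoxicity counter screen in PPARg-bla HEK293H cells, same wells as reporter assay. Compounds plus 50 nM rosiglitazone (final) for 17 h at 37 C, then viability read by CellTiter-Glo luminescence.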

[18] = qHTS assay to identify small molecule agonists of the peroxisome proliferator-activated receptor delta (PPARd) signaling pathway - cell viability counter screen (AID 743211); further: nearly all actives have a fitted effect of over 55% in size; further: potency means the concentration at half of the fitted maximal effect
How it was run: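 HEK293H PPARd-bla, 3000 cells/well; 5 h preincubation 37C/5% CO2; cpd in DMSO, 17 h 37C; B/G FRET substrate 2 h RT; CellTiter-Glo 30 min RT, luminescence.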

Estrogen receptor (Homo sapiens), sequence (P03372 whole entry, looked up): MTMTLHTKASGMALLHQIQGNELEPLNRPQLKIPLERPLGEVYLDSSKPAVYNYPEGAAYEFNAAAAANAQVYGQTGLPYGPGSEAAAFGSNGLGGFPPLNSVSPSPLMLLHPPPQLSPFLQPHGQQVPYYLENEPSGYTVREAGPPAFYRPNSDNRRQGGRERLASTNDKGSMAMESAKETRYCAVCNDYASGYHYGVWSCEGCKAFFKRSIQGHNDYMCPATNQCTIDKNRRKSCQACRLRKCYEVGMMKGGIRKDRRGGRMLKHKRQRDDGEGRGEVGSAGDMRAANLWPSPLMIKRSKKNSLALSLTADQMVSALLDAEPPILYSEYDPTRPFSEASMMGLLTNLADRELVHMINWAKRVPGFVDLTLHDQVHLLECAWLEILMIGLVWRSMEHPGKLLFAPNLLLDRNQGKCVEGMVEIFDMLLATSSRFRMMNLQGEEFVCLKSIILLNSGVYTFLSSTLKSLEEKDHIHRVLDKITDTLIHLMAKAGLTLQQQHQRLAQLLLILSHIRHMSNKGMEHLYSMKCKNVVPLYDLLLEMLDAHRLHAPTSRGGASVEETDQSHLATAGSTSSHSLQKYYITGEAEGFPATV
Aryl hydrocarbon receptor (Homo sapiens), sequence (P35869 whole entry, looked up): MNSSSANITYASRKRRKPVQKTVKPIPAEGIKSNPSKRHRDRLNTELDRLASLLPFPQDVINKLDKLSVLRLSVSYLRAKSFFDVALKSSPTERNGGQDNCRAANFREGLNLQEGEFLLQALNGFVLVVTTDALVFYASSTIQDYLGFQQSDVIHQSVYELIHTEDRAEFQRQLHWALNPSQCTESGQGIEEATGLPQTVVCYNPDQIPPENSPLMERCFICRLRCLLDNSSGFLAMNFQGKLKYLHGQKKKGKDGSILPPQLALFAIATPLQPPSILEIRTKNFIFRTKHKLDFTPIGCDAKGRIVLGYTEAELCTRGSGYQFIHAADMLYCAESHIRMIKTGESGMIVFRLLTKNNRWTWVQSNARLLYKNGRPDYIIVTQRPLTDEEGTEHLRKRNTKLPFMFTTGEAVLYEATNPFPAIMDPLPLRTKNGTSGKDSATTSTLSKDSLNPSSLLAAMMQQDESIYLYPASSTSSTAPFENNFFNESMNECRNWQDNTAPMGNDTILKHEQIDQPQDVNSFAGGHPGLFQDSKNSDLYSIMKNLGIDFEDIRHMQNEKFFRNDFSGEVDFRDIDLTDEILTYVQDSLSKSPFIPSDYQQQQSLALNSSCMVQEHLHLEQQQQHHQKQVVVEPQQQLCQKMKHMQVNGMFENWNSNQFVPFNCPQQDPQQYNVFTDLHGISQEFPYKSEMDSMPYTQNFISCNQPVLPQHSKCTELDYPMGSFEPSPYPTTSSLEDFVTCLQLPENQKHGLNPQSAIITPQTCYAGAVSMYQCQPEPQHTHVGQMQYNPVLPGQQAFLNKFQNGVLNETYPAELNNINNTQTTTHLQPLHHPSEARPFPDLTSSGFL
Aromatase (Homo sapiens), sequence (P11511 whole entry, looked up): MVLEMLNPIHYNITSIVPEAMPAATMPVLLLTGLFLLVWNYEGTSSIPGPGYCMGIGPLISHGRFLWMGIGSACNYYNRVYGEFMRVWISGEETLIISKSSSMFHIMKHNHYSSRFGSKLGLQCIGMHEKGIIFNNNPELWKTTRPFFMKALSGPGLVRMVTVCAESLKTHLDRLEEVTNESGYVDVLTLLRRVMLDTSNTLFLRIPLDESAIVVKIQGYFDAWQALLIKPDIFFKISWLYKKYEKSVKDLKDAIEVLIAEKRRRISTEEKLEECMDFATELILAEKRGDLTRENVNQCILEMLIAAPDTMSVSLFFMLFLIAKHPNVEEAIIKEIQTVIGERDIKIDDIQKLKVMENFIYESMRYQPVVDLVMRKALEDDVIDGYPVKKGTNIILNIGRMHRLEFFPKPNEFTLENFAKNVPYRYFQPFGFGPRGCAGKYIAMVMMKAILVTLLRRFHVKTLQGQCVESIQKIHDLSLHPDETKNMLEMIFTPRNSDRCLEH
Peroxisome proliferator-activated receptor gamma (Homo sapiens), sequence (P37231 whole entry, looked up): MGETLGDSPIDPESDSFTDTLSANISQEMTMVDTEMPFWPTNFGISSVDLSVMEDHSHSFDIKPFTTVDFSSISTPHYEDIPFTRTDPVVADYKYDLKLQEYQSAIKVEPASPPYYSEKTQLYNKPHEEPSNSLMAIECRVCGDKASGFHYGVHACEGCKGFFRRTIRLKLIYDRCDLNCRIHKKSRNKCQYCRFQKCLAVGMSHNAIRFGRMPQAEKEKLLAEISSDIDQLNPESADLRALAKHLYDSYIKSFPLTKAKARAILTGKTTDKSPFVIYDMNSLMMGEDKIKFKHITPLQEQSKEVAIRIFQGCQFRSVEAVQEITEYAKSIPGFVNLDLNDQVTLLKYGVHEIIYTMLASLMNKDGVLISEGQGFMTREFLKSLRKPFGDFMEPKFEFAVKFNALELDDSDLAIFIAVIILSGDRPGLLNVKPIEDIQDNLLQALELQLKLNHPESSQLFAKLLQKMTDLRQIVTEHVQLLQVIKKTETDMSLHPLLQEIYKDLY
Peroxisome proliferator-activated receptor delta (Homo sapiens), sequence (Q03181 whole entry, looked up): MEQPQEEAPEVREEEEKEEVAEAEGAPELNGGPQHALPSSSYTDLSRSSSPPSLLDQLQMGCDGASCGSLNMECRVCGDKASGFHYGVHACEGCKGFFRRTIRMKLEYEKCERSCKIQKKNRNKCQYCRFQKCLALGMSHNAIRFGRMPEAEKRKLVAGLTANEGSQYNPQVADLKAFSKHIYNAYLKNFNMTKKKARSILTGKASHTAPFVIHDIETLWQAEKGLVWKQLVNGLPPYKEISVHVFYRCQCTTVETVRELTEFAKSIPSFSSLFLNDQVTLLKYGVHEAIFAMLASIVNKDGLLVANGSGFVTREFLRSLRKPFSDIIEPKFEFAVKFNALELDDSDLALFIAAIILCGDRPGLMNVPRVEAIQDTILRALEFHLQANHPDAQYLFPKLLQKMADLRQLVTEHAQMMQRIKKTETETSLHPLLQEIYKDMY

Row | SMILES | Potency [1] | Potency [2] | Potency [3] | Potency [4] | Potency [5] | Potency [6] | Potency [7] | Potency [8] | Potency [9] | Potency (Aromatase (Homo sapiens)) | Potency [10] | Potency [11] | Potency [12] | Potency [13] | Potency [14] | Potency [15] | outcome [16] | Potency [17] | Potency [18]
1 | CCOC(=O)COc1ccc2c(=O)cc(-c3ccccc3)oc2c1 | inactive | inactive | inactive | inactive | inactive | inactive | inactive | inactive | inactive | inactive | inactive | inactive | inactive | inactive |  |  |  |  | 
2 | CCCOC(=O)c1ccc(O)cc1 | inactive | inactive | inactive | inactive | inactive | 26.8 µM [activator] (active) and 24.5 µM [inconclusive] (active) | 21.1 µM (active) and 16.1 µM (active) |  | inactive | inactive | inactive | inactive and 23 µM (active) | inactive | inactive | 17.2 µM (active) | inactive | inactive |  | 
3 | COc1cc(/C=C/C(=O)CC(=O)/C=C/c2ccc(O)c(OC)c2)ccc1O | 23.7 µM (active) and inactive and 13.8 µM (active) | 23.7 µM (active) and 17.3 µM (active) | inactive |  | inactive and 49.3 µM (active) | inactive | 23.7 µM (active) and inactive | inactive | inactive and 54.8 µM (active) | inactive and 48.9 µM (active) | inactive | inactive | inactive and 27.5 µM (active) |  |  | 54.8 µM (active) |  | 43.9 µM (active) | 34.9 µM (active)
4 | NC(=O)C1c2ccccc2CCc2ccccc21 | inactive | inactive | inactive |  | inactive | inactive | inactive | inactive | inactive | inactive | inactive | inactive | inactive | inactive |  |  |  |  | 
5 | CC(=NCc1ccccc1)c1ccccc1O | inactive | inactive | inactive |  | inactive | inactive | inactive | inactive | inactive | inactive | inactive | inactive | inactive | inactive |  |  |  |  | 
6 | O=P(O)(O)CP(=O)(O)O | inactive | inactive | inactive |  | inactive | inactive | inactive | inactive | inactive | inactive | inactive | inactive | inactive | inactive |  |  |  |  | 
7 | CC12CCC(C1)C(C)(C)C2=O (centres undefined) | inactive | inactive | inactive | inactive | inactive | inactive | inactive | inactive | inactive | inactive | inactive | inactive |  | inactive |  |  |  |  | 
8 | NCC(O)CC(=O)O (centres undefined) | inactive | inactive | inactive | inactive | inactive | inactive | 16.8 µM (active) | inactive | inactive | inactive | inactive | inactive |  | inactive |  |  |  |  | 
9 | CCCCCCOC(=O)c1cccnc1 | inactive | inactive | inactive | inactive |  | inactive | inactive | inactive | inactive | inactive | inactive | inactive |  | inactive |  |  |  |  | 
10 | CC[C@@H](C)CCCCC(=O)N[C@@H](CCNCS(=O)(=O)O)C(=O)N[C@H](C(=O)N[C@@H](CCNCS(=O)(=O)O)C(=O)N[C@H]1CCNC(=O)[C@H]([C@@H](C)O)NC(=O)[C@H](CCNCS(=O)(=O)O)NC(=O)[C@H](CCNCS(=O)(=O)O)NC(=O)[C@H](CC(C)C)NC(=O)[C@@H](CC(C)C)NC(=O)[C@H](CCNCS(=O)(=O)O)NC1=O)[C@@H](C)O (X3-[Dab(CH2SO3H)]T[Dab(CH2SO3H)][Dab][Dab(CH2SO3H)][dL]L[Dab(CH2SO3H)][Dab(CH2SO3H)]T; lactam 4-C) | inactive | inactive | inactive |  | inactive | inactive | inactive | inactive | inactive | inactive | inactive | inactive | inactive |  |  |  |  |  | 
11 | C(=C\c1ccncc1)/c1ccccc1 | inactive | inactive | inactive | inactive | inactive | inactive | 13.3 µM (active) |  | inactive | inactive and 21.1 µM (active) | inactive | 23.7 µM (active) and 13.3 µM (active) | inactive | inactive |  |  |  |  | 
12 | O=C(Cn1cnnn1)N[C@@H]1C(=O)N2C(C(=O)O)=C(CSc3nncs3)CS[C@H]12 | inactive | inactive | inactive |  | inactive | inactive | inactive | inactive | inactive | inactive | inactive | inactive | inactive | inactive |  |  |  |  | 
13 | Nc1nc(/C(=C/CC(=O)O)C(=O)N[C@@H]2C(=O)N3C(C(=O)O)=CCS[C@H]23)cs1 | inactive | inactive | inactive | inactive | inactive | inactive | inactive | inactive | inactive | inactive | inactive |  | inactive | inactive |  |  |  |  | 
14 | CCOc1ccc([N+](=O)[O-])cc1 | 31.1 µM (active) | 31.1 µM (active) | inactive | 55.8 µM [inconclusive] (active) |  | 6.26 µM [inconclusive] (active) | 1.96 µM (active) |  |  | 27.7 µM (active) | 55.3 µM (active) | inactive |  |  |  |  |  |  | 49.7 µM (active)
15 | CC(Cc1ccc(O)c(O)c1)C(C)Cc1ccc(O)c(O)c1 (centres undefined) | 13.7 µM (active) | 7.7 µM (active) | inactive | 54.9 µM [inconclusive] (active) |  | 0.0174 µM [inconclusive] (active) |  | inactive | inactive | inactive |  | inactive |  |  |  | 61.1 µM (active) |  |  | inactive
